# Source: PubChem BioAssay AID1917 (Vanderbilt High Throughput Screening Facility, 2009)
# Screen size: about 3,000 compounds; about 1,600 (53%) were called active. Not shown: some 10% with an inconclusive outcome.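 Rule for the calls: active = Flux at 10 µM at least 3 SD below or above vehicle control mean in one or both replicates; inconclusive = no clear call, values can overlap the other calls; inactive = the rest.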 The set was probably picked from earlier hits. Only a sample is shown.
# Biological target: ATP-sensitive inward rectifier potassium channel 1 (Homo sapiens) (UniProt P48048)
# Sequence (P48048 whole entry, looked up): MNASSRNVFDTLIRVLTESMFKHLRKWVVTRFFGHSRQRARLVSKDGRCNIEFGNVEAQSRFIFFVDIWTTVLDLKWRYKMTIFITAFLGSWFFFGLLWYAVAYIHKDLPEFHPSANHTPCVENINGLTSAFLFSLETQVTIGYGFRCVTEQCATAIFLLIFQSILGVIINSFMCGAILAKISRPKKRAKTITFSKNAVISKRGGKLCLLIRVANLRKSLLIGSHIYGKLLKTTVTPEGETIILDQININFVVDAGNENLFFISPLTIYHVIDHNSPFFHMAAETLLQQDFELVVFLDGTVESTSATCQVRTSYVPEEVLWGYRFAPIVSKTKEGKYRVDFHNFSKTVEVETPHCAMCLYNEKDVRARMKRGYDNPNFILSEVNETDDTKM
# Test: ROMK channel modulator hit retest, confirmation, cell-based, thallium flux, duplicate, resupplied hits (AID 1917)
# Details: fluorescence ratio, at 10 µM, stronger effect = lower value
row,Structure (SMILES),normalized thallium flux (F/F0 slope)
1,Cc1cccc(Oc2c([N+](=O)[O-])c(=O)n(C)c3ccccc23)c1,0.063 (active)
2,O=C(/C=C/c1ccc(Cl)cc1Cl)c1cccnc1,0.0511 (active)
3,O=C(CN1CCCCCC1)NCCN1C(=O)S/C(=C\c2ccccc2Cl)C1=O,0.0525 (active)
4,CC(C(=O)NC1CCCC1)N(c1ccc(Oc2ccccc2)cc1)S(C)(=O)=O (stereo not drawn),0.061 (active)
5,O=[N+]([O-])c1cc(Cl)cc(/C=N/NC(=S)Nc2cc(S(=O)(=O)N3CCOCC3)ccc2Cl)c1O,0.0856 (inactive)
6,O=C(NCCc1ccc2c(c1)OCCO2)c1cc2ccccc2o1,0.0628 (active)
7,Cc1ccccc1CCN(CC(=O)NC1CCCCC1)C(=O)c1csnn1,0.0568 (active)
8,O=C(CN1C(=O)NC(Cc2ccccc2)(Cc2ccccc2)C1=O)NCC1CCCCC1,0.056 (active)
9,CCOc1ccccc1C1C(C(=O)OC)=CN(C)C=C1C(=O)OC,0.0653 (active)
10,CC1CCCN(S(=O)(=O)c2ccc(N(C(=O)c3cnccn3)C(C(=O)NC3CCCCC3)c3cccs3)cc2)C1 (stereo not drawn),0.0633 (active)
11,CC1(C)CCSC(/C=C/c2ccccc2)=N1,0.0442 (active)
12,Cc1cc(/C=C2/C(=N)N3C(=NC2=O)SN=C3S(C)(=O)=O)c(C)n1-c1ccccc1,0.0746 (inactive)
13,N#C/C(=C/c1cccc([N+](=O)[O-])c1)c1nnc2n1CCCCC2,0.0362 (active)
14,Cc1cccc2cc(CN(Cc3nnnn3Cc3ccccc3)C3CCCC3)c(=O)[nH]c12,0.055 (active)
15,CS(=O)(=O)c1ccc(Cl)c(NC(=O)Nc2ccccc2)c1,0.0706 (inactive)
16,COCCNC(=O)/C(C#N)=C/c1cccc(OCc2ccccc2)c1,0.042 (active)
17,CCOC(=O)c1c(NC(=O)CCl)sc(C(=O)N(CC)CC)c1C,0.0722 (inactive)
18,CCCCCCCCCCOC(=O)C[N+](C)(C)CC1CCCCC1O (stereo not drawn),0.0597 (active)
19,CCOC(=O)Cc1csc(NC(=O)CSc2ccc(Br)cc2)n1,0.0659 (active)
20,O=C(Nc1cccc(C(F)(F)F)c1)c1ccc(N2CCNCC2)c([N+](=O)[O-])c1,0.0632 (active)
21,CC1=C(C(=O)OCc2ccccc2)C(c2ccco2)n2ncnc2N1 (stereo not drawn),0.0737 (inactive)
22,Cc1ccc(CNC(=O)CC2Sc3ccccc3NC2=O)cc1 (stereo not drawn),0.086 (inactive)
23,CN(C)/C=C(/C(=O)c1ccc(Cl)c(Cl)c1)c1nnnn1-c1ccccc1,0.0735 (inactive)
